Screening results: PubChem BioAssay, National Center for Advancing Translational Sciences (NCATS)
In the library only some 6.5% were active in any assay of this set; here they are far more common.
LASV entry inh = Lassa virus entry inhibition; AID 540256; Lassa virus pseudotype entry inhibition, cell reporter; actives 1.2% (n = 300,000); Potency, µM (series often up to 37.9 µM), inactives show at the highest dose activity change, negative = inhibition, usual class: inhibitors; calls by dose curve; tested in HEK293 cells; further: potency means the concentration at half of the fitted maximal effect; nearly all actives have a fitted effect of over 50% in size
HCMV inh = human cytomegalovirus inhibition; HFF cells, HCMV-luciferase reporter, 72 h; stronger effect = lower value; activity change, negative = inhibition, % at 57.5 µM; actives 4.5% (n = 410,000); AID 1259415; in the data active means activity change below about -60%; inconclusive means no clear call, values can overlap the other calls; inactive means above about -39%
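Two-dose cell screen: HFF monolayers treated with compounds and infected with luciferase-expressing HCMV at 1 PFU/cell, 72 h at 37C, then lysed for luciferase measurement.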
FMDV antiviral = foot and mouth disease virus antiviral activity; FMDV antiviral cell-based qHTS; Potency, µM (highest dose often 57.9 µM), for the others: at the highest dose activity change, negative = inhibition, most hits filed as inhibitors; actives 1.2% (n = 410,000); AID 1159524; calls by dose curve; tested in HEK293T cells; further: read-out not given here; potency means the concentration at half of the fitted maximal effect; nearly all actives have a fitted effect of over 45% in size
VACV mCherry inh = vaccinia inhibition (mCherry reporter); Vaccinia virus mCherry reporter infection, fluorescence; Potency, µM (top dose mostly 36.5 µM), inactives show at the top dose activity change, negative = inhibition, hits mostly inhibitors; actives 0.63% (n = 310,000); calls by dose curve; tested in A549 cells; further: potency means the concentration at half of the fitted maximal effect; nearly all actives have a fitted effect of over 35% in size
Marburg entry inh = blocks Marburg virus binding to or entry into cells; actives 1.8% (n = 300,000); AID 540276; Potency, µM (highest dose often 37.8 µM), for inactives: at the top dose activity change, negative = inhibition, actives largely listed as inhibitors; Marburg virus pseudotyped entry inhibition, cell reporter; calls by dose curve; tested in HEK293 cells; further: potency means the concentration at half of the fitted maximal effect
VACV Venus inh = vaccinia inhibition (Venus reporter). Vaccinia virus Venus reporter expression, fluorescence. Potency, µM (series often up to 36.5 µM), without a hit: at the top dose activity change, negative = inhibition, hits mostly inhibitors. actives 0.46% (n = 330,000); calls by dose curve; tested in A549 cells; further: potency means the concentration at half of the fitted maximal effect; nearly all actives have a fitted effect of over 30% in size
Active calls of the source: *; ! = not confirmed by another sample; [ ] = remark or other dose. On the % scale 0 is the no-effect control and ±100 the full control effect.

`COc1ccccc1N1CCN(C(=O)c2[nH]c(C(F)(F)F)nc2-c2ccccc2)CC1` gave HCMV inh -63.8*, FMDV antiviral -11.0%, VACV mCherry inh 0.4% and VACV Venus inh inconclusive.
Screening COC(=O)Cc1ccc(NC(=S)N2CCN(c3cc(Cl)ccc3C)CC2)cc1 returned LASV entry inh -25.1%, HCMV inh -69.9*, FMDV antiviral inconclusive, VACV mCherry inh -18.7%, Marburg entry inh inconclusive and VACV Venus inh -12.6%.
For CSc1ccccc1OCc1cc(C(=O)NCCn2nc(C)cc2C)no1 the results were LASV entry inh inconclusive, HCMV inh -15.5, FMDV antiviral -22.4%, VACV mCherry inh -4.6%, Marburg entry inh -22.0% and VACV Venus inh -16.4%.
For CC(=O)n1cc(CO)c2ccccc21 the results were HCMV inh 15.3, FMDV antiviral -15.0%, VACV mCherry inh -9.3% and VACV Venus inh 0.6%.
For Cc1cccn2c(=O)c3cc(C(=O)N(Cc4ccccc4)C(C)C)sc3nc12 the results were LASV entry inh inconclusive, HCMV inh -14.0, FMDV antiviral inconclusive, VACV mCherry inh -6.5%, Marburg entry inh 3.98µM* and VACV Venus inh -7.1%.
Screening Cc1cc(=O)n(-c2ccccc2)n1C returned HCMV inh 8.8, FMDV antiviral -9.7%, VACV mCherry inh 5.01µM*! and VACV Venus inh inconclusive.
For NC(=O)[C@@H]1CC2(CC(c3cccc(NC(=O)CC(c4ccccc4)c4ccccc4)c3)=NO2)CN1C(=O)c1ccc(Cl)cc1 (some centres not stated) the results were HCMV inh -72.4*, FMDV antiviral -27.2%, VACV mCherry inh inconclusive and VACV Venus inh inconclusive.
Cc1cc(C)cc(Cn2c3ccc(NC(=O)NCCc4cccs4)cc3c(=O)n2C)c1 was read as HCMV inh 8.3, FMDV antiviral 56.9%, VACV mCherry inh 1.3% and VACV Venus inh -9.7%.
Screening Cc1ccc(NC(=O)c2cnc(SCC(=O)N3CCOCC3)n(C)c2=O)cc1C returned LASV entry inh 1.2%[46.1 µM], HCMV inh inconclusive, FMDV antiviral inconclusive, VACV mCherry inh -10.5% and VACV Venus inh -4.4%.
CCOc1ccccc1NC(=O)COC(=O)c1cn(CC)c2nc(C)ccc2c1=O was read as LASV entry inh -3.1%[46.1 µM], HCMV inh -7.0, FMDV antiviral 0.0%, VACV mCherry inh -7.2%, Marburg entry inh 9.6%[46.1 µM] and VACV Venus inh -12.3%.
For O=C(Cc1cccs1)N[C@@H]1c2ccccc2CC[C@@H]1OCc1ccccc1 the results were HCMV inh -17.2, FMDV antiviral 13.3%, VACV mCherry inh inactive and VACV Venus inh 2.4%.
Cc1c(O)c2c(c(C(=O)/C=C/c3ccccc3)c1O)OC(C)(C)C=C2 was read as VACV mCherry inh -12.5% and VACV Venus inh -18.8%.
CC1=C(C(=O)Nc2cc(C(=O)N3CCN(c4ccc(Cl)cc4)CC3)ccc2C)SCCO1 was read as HCMV inh inconclusive, FMDV antiviral 22.4µM*, VACV mCherry inh -6.0% and VACV Venus inh -4.0%.
CCC(C)Sc1ccc(-c2nc3ccc(C)cn3c2NCc2ccccc2)cc1OC (configuration not stated) was read as FMDV antiviral 35.5µM*, VACV mCherry inh inconclusive and VACV Venus inh 12.6µM*.
`Cc1ccccc1N1C(=O)[C@@H]2[C@H](ON(c3ccccc3)[C@H]2c2ccncc2)C1=O` gave Marburg entry inh -6.2%.
For Cc1ccc(NC(=O)Cn2c(O)c(N=NC(=O)c3ccncc3)c3ccccc32)cc1 the results were LASV entry inh 0.4%[46.1 µM], FMDV antiviral -12.8%, VACV mCherry inh -0.9%, Marburg entry inh inconclusive and VACV Venus inh -8.7%.
`Cn1cccc/c1=N\c1cccc[n+]1C` gave HCMV inh -73.5* and FMDV antiviral -21.1%.
